Data: PubChem BioAssay (Tox21)
Inconclusive results are not listed. Where a call stands in place of a potency, no number is given. The source made the active and inactive calls. The call rests on the fitted dose curve; in most records, active means well fitted cell-killing curve with a large enough effect in the repeat runs; inconclusive means weak or mixed curves, or effect the other way; inactive means flat fitted curve, though single readings scatter.

What was measured:
[1] = cAMP Responsive Elements (CRE) small molecule antagonists, cell-based qHTS assay: qHTS cell viability counter screen (AID 2060913); details: CRE-bla HEK293T viability, CellTiter-Glo luminescence, 5 h; series mostly up to 92.4 µM; further: nearly all actives have a fitted effect of over 40% in size
Outline: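 Cytotoxicity counter screen multiplexed with the CRE-bla antagonist read: HEK293T cells in DMEM with dialyzed FBS and 25 mM HEPES were treated 3 hrs under 0.25 uM final NKH477, then viability measured by CellTiter-Glo luminescence.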

[2] = cAMP Responsive Elements (CRE) small molecule agonists, cell-based qHTS assay: qHTS cell viability counter screen (AID 2060914); details: CRE-bla HEK293T viability, CellTiter-Glo luminescence, 5 h; series mostly up to 92.4 µM;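 further: viability read after 3 h of compound exposure; nearly all actives have a fitted effect of over 50% in size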
Outline: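 Cytotoxicity counter screen multiplexed with the CRE-bla reporter assay in HEK 293T cells: 3 h compound exposure at 37 °C, followed by CellTiter-Glo luminescence measured in the same wells.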

## C=CC(=O)OCCCCO
[1]
  Potency: inactive
[2]
  Potency: inactive

## CCCCCCCCCCOC(=O)c1ccccc1C(=O)OCCCCCCCCCC
[1]
  Potency: inactive
[2]
  Potency: inactive

## O=[N+]([O-])c1ccccc1O
[1]
  Potency: inactive
[2]
  Potency: inactive

## CN(C)CCc1c[nH]c2ccc(O)cc12
[1]
  Potency: inactive
[2]
  Potency: inactive

## CCCCCON=O
[1]
  Potency: inactive
[2]
  Potency: inactive

## Oc1ccc(Cl)c(Cl)c1Cl
[1]
  Potency: inactive
[2]
  Potency: inactive

## Cc1cc(=O)[nH]o1
[1]
  Potency: inactive
[2]
  Potency: inactive

## CCN(CC)C(=O)/C(Cl)=C(\C)OP(=O)(OC)OC
[1]
  Potency: inactive
[2]
  Potency: inactive

## CC(O)CN1CCN(CC(=O)[O-])CCN(CC(=O)[O-])CCN(CC(=O)[O-])CC1.[Gd+3] (centres undefined)
[1]
  Potency: inactive
[2]
  Potency: inactive

## COP(=O)(O)OC
[1]
  Potency: inactive
[2]
  Potency: inactive

## CCCCCCn1cc[n+](C)c1
[1]
  Potency: inactive
[2]
  Potency: inactive

## Brc1ccccc1
[1]
  Potency: inactive
[2]
  Potency: inactive

## CC1Sc2c(C(=O)O)c(=O)c3cc(F)c(N4CCNCC4)cc3n21 (centres undefined)
[1]
  Potency: inactive
[2]
  Potency: inactive

## [O-][Cl+2]([O-])O
[1]
  Potency: inactive
[2]
  Potency: inactive

## CCOP(=S)(OCC)SCSc1ccc(Cl)cc1
[1]
  Potency: inactive
[2]
  Potency: inactive

## Clc1nc(Cl)nc(Nc2ccccc2Cl)n1
[1]
  Potency: inactive
[2]
  Potency: inactive

## CC(C)=CC1C(C(=O)OC(C#N)c2cccc(Oc3ccccc3)c2)C1(C)C (centres undefined)
[1]
  Potency: inactive
[2]
  Potency: inactive

## CCOC(=O)COc1ccc(Cl)cc1Cl
[1]
  Potency: inactive
[2]
  Potency: inactive

## COCCOCCO
[1]
  Potency: inactive
[2]
  Potency: inactive

## ClCCBr
[1]
  Potency: inactive
[2]
  Potency: inactive

## O=C(NC(O)C(Cl)(Cl)Cl)NC(O)C(Cl)(Cl)Cl (centres undefined)
[1]
  Potency: inactive
[2]
  Potency: inactive

## C[N+]1(C)[C@@H]2CC[C@H]1CC(OC(=O)C(CO)c1ccccc1)C2 (some centres undefined)
[1]
  Potency: inactive
[2]
  Potency: inactive
